DT40 TDP1 CPT = growth inhibition of DT40 Tdp1-/-;hTDP1 cells with camptothecin (screen for TDP1 inhibitors). Potency, µM (doses to about 46.2 µM), for inactives: at the top dose activity change, negative = growth inhibition, most hits filed as inhibitors. chicken DT40 Tdp1-/-;hTDP1 cells + 20 nM CPT, ATP luminescence, 48 h. hit rate 12% among 420,000; note: potency is the fitted concentration of half-maximal effect; nearly all actives have a fitted effect of over 55% in size
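Cell growth measured by CellTiter-Glo luminescence after a minimum 48 h, 37 C compound exposure with 20 nM CPT in Tdp1-knockout DT40 cells stably expressing hTDP1, seeded 400/well; qHTS titration format.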
TDP1 cell noCPT = qHTS for Inhibitors of human tyrosyl-DNA phosphodiesterase 1 (TDP1): qHTS in cells in absence of CPT | DT40 Tdp1-/- hTDP1 cells, no CPT, ATP luminescence, 48 h | Potency, µM (titrated, usually from 46.2 µM), for inactives: top-dose activity change, negative = growth inhibition, usual class: inhibitors | hit rate 15% among 420,000 | AID 686978, 2013; note: potency is the fitted concentration of half-maximal effect; nearly all actives have a fitted effect of over 55% in size
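Readout: luminescence from CellTiter-Glo after 30 min in the dark at RT. Cells: DT40 Tdp1-/- with stable hTDP1, 400/well. Exposure: compounds alone, ≥48 hr, 37 °C.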
IL-1B inflam inh = inflammasome signaling inhibition, IL-1 beta readout; activity change, % at 57.5 µM; THP-1 LPS/ATP IL-1B secretion, AlphaLISA, 16 h; stronger effect = lower value; AID 743279; hit rate 4.7% among 360,000; in the data active = activity change below about -50%; inconclusive = mostly about -30% to -49%
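THP-1 cells pretreated 1 hr with compounds (up to 57.5 uM final), then stimulated with LPS (250 ng/mL final) plus ATP (1.25 mM final); secreted IL-1B measured by AlphaLISA after 16 hr, decreased signal indicating inhibition.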
HT1080NT lethal = kills 2HG-producing HT-1080-NT fibrosarcoma cells; HT-1080-NT fibrosarcoma viability, CellTiter-Glo ATP luminescence, 48 h; hit rate 1.6% among 360,000; Potency, µM (series often up to 46.1 µM), without a hit: at the top dose activity, negative = less viability, actives largely listed as cytotoxic;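 note: NT is the 2HG producing partner of a matched IDH1 knockdown line; potency is the fitted concentration of half-maximal effect; 0% = DMSO-treated cells and -100% = media-only wells without cells; nearly all actives have a fitted effect of over 55% in size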
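Viability by CellTiter-Glo luminescence after 48 h compound exposure at 37C of HT-1080-NT cells (750/well, RPMI, 5% FBS). % activity scaled between DMSO wells and medium-only wells, then curve-fitted and categorized by curve class.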
HT1080 IDH1KD tx = HT-1080 IDH1 knockdown cell toxicity (counter line); HT-1080 IDH1 knockdown viability, ATP luminescence, 48 h; Potency, µM (titrated, usually from 46.1 µM), without a hit: at the highest dose activity, negative = toxicity, most hits filed as cytotoxic; hit rate 2% among 360,000;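 note: potency is the fitted concentration of half-maximal effect; 0% = DMSO wells and -100% = cell-free medium wells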
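Knockdown cells (IDH1KD HT-1080) received compounds 2 h after plating at 750 cells/well and were kept 48 h at 37 °C in 5% FBS RPMI. A CellTiter-Glo luminescence read gave % activity for curve fitting.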
Numbers without * were called inactive; i = inactive; u = inconclusive; x = no result shown; [ ] = remark or other dose. Most compounds without a hit are left out; they make up all but 19% or so of the library. Unless noted, calls come from the whole dose curve; as a rule, active = well fitted curve in the direction sought with a large enough effect; inconclusive = small, poorly fitted or top-dose-only effect, or another doubt; inactive = no such curve, though single readings can be large; an effect the other way counts as inactive or inconclusive. Unless noted, % is set by controls: 0 for no effect and ±100 for the full control effect.

SMILES	DT40 TDP1 CPT	TDP1 cell noCPT	IL-1B inflam inh	HT1080NT lethal	HT1080 IDH1KD tx
O=C(c1nc(-c2ccc(Cl)cc2)n2c1CCCCC2)N1CCN(c2ccc(F)cc2)CC1	23.1µM*	10.3µM*	x	x	x
COc1ccc(N2C(=O)CSC23C(=O)N(CC(=O)NCc2ccccc2)c2ccccc23)cc1 (centres undefined)	-5.4%	u	x	x	x
CCCCNC(=S)Nc1ccc(-c2nc3ccc(C)cc3s2)cc1	u	18.4µM*	6.3	4.1%	10.3%
Cc1ccc(S(=O)(=O)NC(=O)C2(C)CCN2C(=O)Cc2ccc(-c3ccccc3)cc2)cc1 (centres undefined)	11.6%	2.0%	7.4	-7.8%	2.9%
CC(=O)Nc1ccc(NC(=O)C(=O)N/N=C/c2cccnc2)cc1	-1.5%	0.6%	35.0	-0.3%	-1.4%
CCn1cc(C(=O)NCCC(C)C)c(=O)c2cc(F)c(N3CCN(C(=O)c4ccco4)CC3)cc21	16.4µM*	18.4µM*	-14.6	-1.2%	-2.6%
CCCCSc1nnc(CNC(=O)C23CC4CC(CC(C4)C2)C3)n1Cc1ccccc1	16.4µM*	14.6µM*	u	-7.7%	-3.1%
NC(=S)N=Nc1c(O)[nH]c2ccccc12	13.3%	-9.9%	-9.7	-1.6%	-0.2%
Cc1cc(C(=O)O[C@H]2[C@H](Cc3ccccc3)NS(=O)(=O)[C@H]3C[C@@H]4C=C[C@]23O4)ccc1[N+](=O)[O-]	u	u	u	-0.3%	-0.2%
CC(=O)Nc1cc(-c2cccc(F)c2)cn2c(-c3ccc(F)c(Cl)c3)cnc12	u	u	-2.3	u	u
Cc1ccc2cc(CN(Cc3ccc4c(c3)OCO4)Cc3nnnn3Cc3ccco3)c(=O)[nH]c2c1C	u	23.1µM*	0.0	-18.6%	-5.8%
O=C(CSc1nnc(NC(=O)c2ccco2)s1)Nc1ccc(F)cc1F	1.5%	5.2%	8.0	5.4%	3.8%
Cn1c(SCC(=O)NC2CCCC2)nnc1-c1ccco1	18.1%	-2.4%	-3.0	-0.4%	10.0%
CCCn1c(CCC(=O)Nc2cc(C(=O)OC)cc(C(=O)OC)c2)nc2cccnc21	29.1µM*	u	x	x	x
Cc1ccc(C)c(Oc2cc(NC(=O)CCCn3nc(C)c([N+](=O)[O-])c3C)cc([N+](=O)[O-])c2)c1	u	u	u	16.4µM*	u
Cc1nn(-c2ccccc2)c(OC(=O)c2cccs2)c1S(=O)(=O)c1ccc([N+](=O)[O-])cc1	-21.9%	-3.3%	11.1	u	0.2%
CC(C)(C=O)C1=CC(=O)c2ccccc2C1=O	0.184µM*	0.411µM*	-102.5*	-29.3%	13µM*
CCOc1ccc(NC(=O)c2ccc3nccnc3c2)cc1	u	u	9.6	0.2%	-7.5%
COc1ccc(OC)c(-n2c(=O)c3ccccc3c3ccccc3c2=O)c1	-24.2%	-36.9%	-89.3*	-11.0%	0.6%
COc1ccc(-c2[nH]ncc2CN2CCOc3c(cc(-c4cccc(OC)n4)cc3OC)C2)cc1	4.9%[9.04 µM]	-27.7%	x	x	x
COc1ccc(C(=O)NCc2ccccc2OC)cc1	-1.4%	-11.8%	-5.8	18.9%	8.5%
CC(O)(c1cccnc1)c1nc(-c2ccc3ccccc3c2)cs1 (centres undefined)	20.6µM*	23.1µM*	5.0	u	u
C=C1/C(=C\C=C2/CCC[C@]3(C)[C@@H]([C@H](C)OCCC(C)(C)O)CC[C@@H]23)C[C@@H](O)C[C@@H]1O	15µM*	u	x	x	x
Cc1cccc(NC(=S)N(Cc2ccco2)C(C)c2cccs2)c1 (centres undefined)	29.1µM*	u	-23.2	2.3%	-6.7%
Nn1c(SCC(=O)NC2CCS(=O)(=O)C2)nnc1-c1ccco1 (centres undefined)	30.3%	0.3%	9.4	8.8%	10.1%
SMILES	DT40 TDP1 CPT	TDP1 cell noCPT	IL-1B inflam inh	HT1080NT lethal	HT1080 IDH1KD tx
OC(c1ccc2ccccc2c1)c1ncc(-c2cccc3ccccc23)[nH]1 (centres undefined)	u	u	u	18.4µM*	25.9µM*
CCCCCCOC(=O)C(C#N)c1nc2ccccc2nc1N1CCN(CC)CC1 (centres undefined)	u	20.6µM*	u	16.4µM*	23.1µM*
Cc1cccc(N2C(=O)CCSC23C(=O)N(Cc2ccc(F)cc2)c2ccccc23)c1 (centres undefined)	9.2µM*	6.51µM*	x	x	x
O=C(COC(=O)c1cc(S(=O)(=O)N2CCCCC2)ccc1N1CCOCC1)NCCc1ccc(F)cc1	-22.3%	10.3µM*	-3.9	-2.4%	2.2%
Cc1cccc(C(=O)Nc2cccc3c2CCCC3)c1	18.4µM*	9.2µM*	-4.7	0.4%	-0.7%
Cc1csc2c(SCC(=O)NNC(=O)C(Cl)Cl)ncnc12	18.0%	0.7%	8.1	2.8%	-2.5%
COC(=O)c1ccc(COC(=O)C(NC(=O)Cc2ccccc2)C(C)C)cc1 (centres undefined)	-27.3%	16.4µM*	11.8	5.3%	6.0%
Cc1ccccc1CSCC(=O)Nc1ccccc1Br	0.4%	18.9%	0.0	1.9%	2.3%
CCOC(=O)c1cc([N+](=O)[O-])cc([N+](=O)[O-])c1Sc1ncnc2nc[nH]c12	1.84µM*	2.59µM*	-100.1*	4.61µM*	4.61µM*
O=C(Nc1ccc(Cl)c([N+](=O)[O-])c1)c1ccc(NCCCN2CCOCC2)c([N+](=O)[O-])c1	2.31µM*	2.31µM*	0.3	-1.1%	0.5%
COc1cc(NC(=O)NCc2ccncc2)cc(OC)c1OC	4.8%	-1.9%	-1.4	15.3%	10.9%
Cc1cccc(N2CCN(S(=O)(=O)c3ccc(-c4cnc(C5CC5)o4)cc3)CC2)c1C	18.4µM*	13µM*	x	x	x
CS(=O)(=O)c1ccc(C(=O)NCC2(N3CCOCC3)CCCCC2)cc1	6.2%	-15.1%	-5.6	5.5%	1.3%
COc1cc(C(=O)Oc2ccccc2/C=N/NC(=O)c2ccc(C)c(Cl)c2)cc(OC)c1OC	1.16µM*	0.92µM*	44.3	u	u
O=C1NC(c2ccc3ccccc3c2)Nc2ccccc21 (centres undefined)	16.4µM*	6.51µM*	50.7	u	u
O=C(Nc1ccc(F)cc1)C(c1ccncc1)N1CCN(c2cccc(C(F)(F)F)n2)CC1 (centres undefined)	u	20.6µM*	-11.5	u	u
Cc1cc(Cl)c2oc(C(=O)NCC(C)(C)N3CCOCC3)c(C)c2c1	23.1µM*	u	49.9	5.1%	9.5%
COc1ccc(C(C)(O)c2nc(-c3csc4ccccc34)cs2)cc1 (centres undefined)	2.91µM*	4.61µM*	53.5	u	16.4µM*
CCOC(=O)c1cc([N+](=O)[O-])sc1N	-27.8%	-16.1%	22.9	-13.8%	-6.4%
O=C(O)[C@H](Cc1c[nH]c2ccccc12)Nc1ncccc1[N+](=O)[O-]	5.1%	0.8%	0.0	-7.3%	-11.3%
Cc1cccc(OCC(=O)O/N=C(\N)c2ccc(Br)cc2)c1	-0.9%	4.6%	x	7.8%	7.2%
